ELG1 genotox = inducers of genotoxicity in HEK293T ELG1-luciferase cells; Potency, µM (titrated, usually from 46 µM), for the others: at the highest dose activity change, positive = activation, most hits filed as activators; 1.3% of 330,000 active; HEK293T ELG1-luciferase reporter, luminescence, 16 h; further: % of control where 0% means no effect; nearly all actives have a fitted effect of over 60% in size
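HEK293T cells expressing luciferase-tagged ELG1 were exposed to compound or DMSO vehicle for 16 hr at 37 °C and 5% CO2. Luciferase activity was then measured with ONE-Glo after 30 min at room temperature.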
SMN2 splice up = enhancers of SMN2 splice variant expression; HEK293 SMN2-luciferase splicing reporter, luminescence, 30-36 h; Potency, µM (series often up to 46.1 µM), inactives show top-dose activity change, positive = activation, actives largely listed as activators; 2.8% of 210,000 active; further: % of control where 0% means no effect; nearly all actives have a fitted effect of over 55% in size
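HEK293 cells carry an SMN2 […]–luciferase reporter in which exon 7 inclusion puts luciferase in frame. Cells were plated 10-12 h before compound addition, then incubated 30-36 h at 37C. ONE-Glo luminescence was read; sodium butyrate at 4.5 mM final served as control.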
NPC1 promoter act = activates the NPC1 promoter; Huh7 NPC1 promoter luciferase reporter, 24 h; Potency, µM (series often up to 9.22 µM), without a hit: top-dose activation, hits mostly activators; 2.4% of 320,000 active; AID 485313; further: % of control where 0% means no effect; nearly all actives have a fitted effect of over 60% in size
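Readout is luciferase luminescence, reflecting NPC1 promoter activation in stably transfected Huh7 cells after 24 h compound exposure at 37 °C in reduced-serum medium with 10% FBS.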
ELG1 repair inh = blocks ELG1-dependent DNA repair in HEK293T cells. 2.3% of 330,000 active. AID 504467. Potency, µM (top dose mostly 46.1 µM), for the others: at the highest dose activity change, negative = inhibition, most hits filed as inhibitors. HEK293T ELG1-luciferase reporter, luminescence, 16 h; DNA damage induced by 5-fluorouridine; further: on the % scale 0 is the no-effect control and ±100 the full control effect; nearly all actives have a fitted effect of over 55% in size
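In this reporter screen, reduction of luminescence relative to DMSO vehicle indicated activity. Compounds and 5-fluorouridine were added together to 2,000 cells per well, incubated for 16 hr at 37 °C, then developed with ONE-Glo.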
Rab9 prom act = activators of Rab9 promoter; Huh7 Rab9 promoter-luciferase reporter, luminescence, 24 h; 2.8% of 320,000 active; Potency, µM (top dose mostly 9.22 µM), for inactives: at the highest dose activation, negative = inhibition, actives largely listed as activators; AID 485297; further: % of control where 0% means no effect; nearly all actives have a fitted effect of over 60% in size
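Luminescence read-out: Huh7 cells stably expressing Rab9-luciferase, treated 24 h with compound at 37 °C, then lysed with luciferase reagent for 10 min at ambient before reading.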
FLuc counter = counter-screen for miR-21 project: firefly luciferase inhibitors or activators | Potency, µM (highest dose often 57.5 µM), for inactives: at the highest dose activity change, negative = inhibition, most hits filed as inhibitors | purified FLuc, Km substrates, luminescence inhibition | 6.9% of 360,000 active | P08659;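 further: plate controls were vehicle for no effect and reference inhibitor for full effect; nearly all actives have a fitted effect of over 55% in size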
Target sequence (P08659 whole entry, looked up): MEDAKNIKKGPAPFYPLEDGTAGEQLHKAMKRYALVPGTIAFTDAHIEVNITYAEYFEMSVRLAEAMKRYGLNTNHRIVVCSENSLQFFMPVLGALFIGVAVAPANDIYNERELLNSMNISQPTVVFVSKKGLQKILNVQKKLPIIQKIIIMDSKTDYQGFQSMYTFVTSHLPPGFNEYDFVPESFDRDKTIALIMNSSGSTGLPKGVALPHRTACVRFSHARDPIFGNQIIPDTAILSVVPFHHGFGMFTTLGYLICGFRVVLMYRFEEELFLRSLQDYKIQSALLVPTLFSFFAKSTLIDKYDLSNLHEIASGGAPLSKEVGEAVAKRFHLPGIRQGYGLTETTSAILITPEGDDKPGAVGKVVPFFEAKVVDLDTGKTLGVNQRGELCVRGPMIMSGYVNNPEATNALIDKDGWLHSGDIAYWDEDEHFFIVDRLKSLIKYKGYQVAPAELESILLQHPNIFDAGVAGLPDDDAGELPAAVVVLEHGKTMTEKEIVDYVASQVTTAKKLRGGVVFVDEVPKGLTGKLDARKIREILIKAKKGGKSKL
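Biochemical qHTS of compounds, final roughly 60 µM downward over six points, against 10 nM purified firefly luciferase using Km concentrations of substrates (10 uM D-luciferin, 10 uM ATP) in Tris acetate pH 7.5 buffer; luminescence output.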
* hit, by the source's call; ? = inconclusive; nt = no result given; [ ] = remark or other dose. Rows were chosen to be rich in hits. Some 9.4% of all compounds tested hit in one or more screens of this group. The call rests on the fitted dose curve; in most records, active means well fitted curve in the direction sought with a large enough effect; inconclusive means small, poorly fitted or top-dose-only effect, or another doubt; inactive means no such curve, though single readings can be large; an effect the other way counts as inactive or inconclusive. Potency means the concentration at half of the fitted maximal effect.

SMILES | ELG1 genotox | SMN2 splice up | NPC1 promoter act | ELG1 repair inh | Rab9 prom act | FLuc counter
Cc1noc(C)c1CSc1nc2ccccc2c(=O)n1-c1ccc(F)cc1F | 18% | 11µM* | -22% | ? | -11% | -1%
O=C(O)c1cccc(S(=O)(=O)N2CCN(S(=O)(=O)c3ccc4ccccc4c3)CC2)c1 | 0% | nt | -8% | -1% | -3% | 0%
Fc1ccc(-c2cn3ccccc3n2)cc1 | ? | nt | 0.71µM* | ? | 0.56µM* | 2.7µM*
CC(C)(C)c1ccc(C(=O)Nc2cnccn2)cc1 | 0.65µM* | 28µM* | 1.8µM* | ? | 0.56µM* | 1.3µM*
Cc1cc(C)cc(C(=O)N2CC(=O)Nc3ccc(C)cc3C2c2ccccc2)c1 (configuration not stated) | nt | -4% | nt | nt | nt | -12%
CC(=O)Nc1cccc(C(=O)OCC(=O)NC(=O)c2ccccc2)c1 | 2% | nt | -1% | 4% | 0% | -13%
COc1ccc(CCNC(=O)c2ccc(Cl)cc2)cc1 | 1% | -20% | 0% | 9% | -2% | -17%
CCCCCOc1ccc(CSc2ncn[nH]2)cc1 | ? | 11µM* | ? | ? | 2.5µM* | 12µM*
OCc1cn(-c2ccccc2)nc1-c1ccco1 | ? | -5% | ? | ? | 24% | 17µM*
Cc1nc2cc(NC(=O)NCCCO)ccc2o1 | 3% | nt | 2% | -13% | -3% | -2%
O=C(NN=C1CCCCC1)Nc1ccccc1Cl | -2% | nt | 2% | -2% | -5% | 19µM*
COc1cccc2cc(C(=O)NCCc3ccccc3)c(=O)oc12 | ? | nt | 5% | ? | 5% | 11µM*
CCC(=O)NC(c1ccc(C)cc1)c1cc(Cl)c2cccnc2c1O (configuration not stated) | 5% | nt | nt | 3.7µM* | nt | nt
Cc1cc(=O)n2cc(-c3ccccc3)nc2[nH]1 | 12% | nt | 26% | ? | 23% | 12µM*
COCCCn1c(SCC(=O)Nc2ccc(C(=O)OC)cc2)nc2ccccc2c1=O | -11% | -12% | 18% | 0% | 3% | 4%
COc1ccc(OC)c(Nc2ncnc3ccccc23)c1 | -2% | -5% | 0% | 6% | 12% | ?
O=C(O)CC1S/C(=N/N=C/C=C/c2ccccc2)NC1=O (configuration not stated) | 3% | -6% | -2% | 11% | 0% | 19µM*
CCCn1nc([N+](=O)[O-])c(C(C#N)c2nc3ccccc3s2)c(Cl)c1=O (configuration not stated) | -19% | -15% | -5% | 18µM* | 1% | ?
Cc1ccccc1Nc1nc(N)nc(CCl)n1 | -11% | nt | -37% | ? | -46% | -25%
CN(C(=O)c1cccnc1)c1nnc(-c2cnccn2)s1 | 14% | 21% | 4% | ? | 0% | ?
CCN(CC)C(=O)CSc1nc2cc3c(cc2c(=O)n1Cc1ccc(C(=O)NCCc2ccc(OC)c(OC)c2)cc1)OCO3 | nt | nt | nt | nt | nt | 3%
Cc1ccc(-c2cc(C(=O)N3CC(C)OC(C)C3)c3ccccc3n2)o1 (configuration not stated) | 9% | nt | -1% | 16% | -1% | 11µM*
CCCOc1ncnc2c1[nH]c1ccccc12 | 0% | -60% | 19% | ? | -4% | 17µM*
COc1ccc(C(=O)Oc2c(Sc3ccc(Cl)cc3)c(C)nn2C(C)(C)C)cc1OC | nt | -1% | nt | nt | nt | 2%
Cc1ccccc1C(=O)Nc1nnc(-c2ccco2)s1 | 1.5µM* | 2µM* | 0.56µM* | ? | 0.32µM* | 1.5µM*
SMILES | ELG1 genotox | SMN2 splice up | NPC1 promoter act | ELG1 repair inh | Rab9 prom act | FLuc counter
COc1cccc(NC(=O)c2ccc3c(c2)CCN3S(C)(=O)=O)c1 | 5% | 30% | 27% | 17% | ? | 17µM*
COc1cc2nc(Cl)nc(N3CCN(C)CC3)c2cc1OC | 9% | -11% | -2% | 6% | -1% | -2%
O=C(c1ccncc1)N1CCC2(CCCN(c3ccncc3)C2)CC1 | nt | 1% | nt | nt | nt | nt
COc1ccc(CC(=O)Nc2cccc(-c3cn4ccccc4n3)c2)cc1 | -3% | 25% | 2% | ? | 23% | 8.5µM*
COc1ccccc1OCc1cc(-c2ccccc2)no1 | ? | 13µM* | 3.5µM* | ? | 2.5µM* | 9.5µM*
CCOc1ccc(C(=O)N2CC(=O)Nc3ccc(C)cc3C2c2ccc(F)cc2)cc1OCC (configuration not stated) | nt | -4% | nt | nt | nt | 5%
Cc1ccc(-c2cc(C(=O)NCC(c3ccccc3)N(C)C)c3ccccc3n2)o1 (configuration not stated) | 2% | nt | nt | -26% | nt | nt
COc1ccc(-c2cn(-c3ccccc3)nc2C(=O)O)cc1OC | -1% | nt | 0% | -4% | -1% | 12µM*
O=C(Nc1ccc(CCC(=O)N2CCCC2)cc1)c1ncn[nH]1 | 0% | 8% | -4% | 22% | 3% | ?
NC(=O)c1nsc(C(=O)N(c2cccc(F)c2)C(C(=O)NC2CCCC2)c2ccc(O)cc2)c1N (configuration not stated) | -8% | nt | 1% | 11% | 2% | 0%
CCN(Cc1ccccc1)C(=O)CN(c1ccc(OC)cc1)S(=O)(=O)c1c(C)nn(C)c1C | nt | 2% | nt | nt | nt | 1%
CCN(Cc1ccc2c(c1)OCCO2)C(=O)CSc1nc(C)nc2sc(C)c(C)c12 | -6% | nt | -2% | 13µM* | -6% | -2%
CCOc1ncccc1C(=O)Nc1ccc(F)c(F)c1 | -5% | 2% | -1% | 8% | 7% | -6%
CC(=O)Nc1ccc(NC(=O)CCS(=O)(=O)c2ccc3c(c2)CC(=O)N3C)cc1 | nt | nt | nt | nt | nt | -5%
Cc1ccc(/C=C/C(=O)Nc2ccc(N(C)C)cc2)o1 | ? | 14µM* | ? | ? | ? | 3µM*
CN(C)C(CNC(=O)c1ccc2c(=O)n(-c3ccccc3F)c(=S)[nH]c2c1)Cc1ccccc1 (configuration not stated) | -5% | -14% | -2% | 5% | 0% | -1%
COc1ccc(Nc2nc3ccccc3n2C)cc1 | 25% | nt | 2.5µM* | ? | 3.2µM* | 15µM*
Cc1ccc(NC(=O)c2oc3ccccc3c2NC(=O)c2ccc(F)c(F)c2)cc1 | nt | -4% | nt | nt | nt | -3%
COc1ccc(-c2csc3nc(C)nc(N4CCN(c5ccc(C(C)=O)cc5)CC4)c23)cc1OC | -6% | -4% | -2% | 13µM* | -2% | -12%
COc1ccc(/C=N/NC(=O)c2nc(-c3ccccc3)cc(-c3ccccc3)n2)cc1OC | -1% | -37% | 3% | 4.1µM* | -3% | 2.4µM*
Cc1ccc(Nc2nc(N)c([N+](=O)[O-])c(N3CCC(C)CC3)n2)cc1C | 5% | -14% | -2% | ? | -9% | 1%
CCCn1c(N)c(C(=O)CN(C)CC(=O)Nc2ccccc2C(F)(F)F)c(=O)[nH]c1=O | 2% | nt | -2% | 9.2µM* | -1% | nt
